The record followed here is PubChem BioAssay.

Inconclusive results are not listed. Active and inactive are the calls of the source.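 Rule for the calls, unless noted: active = inhibition above 54%, about 3 SD of non-fluorescent compounds; inactive = the rest.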

A short description of assay [1]: yeast TOR pathway RPL19A-GFP modulators, primary screen, cell-based, S. cerevisiae, multiplex flow cytometry (AID 1862; in the data active = percent of DMSO control GFP below about 86%;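 note: lower values mimic rapamycin by blocking the RPL19A rise seen in DMSO cells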). To be noted: S. cerevisiae RPL19A-GFP strain, flow cytometry fluorescence, 3 h; at 10 µM; stronger effect = lower value.
Assay [2] in a line: modulators of MEP2-GFP levels in yeast, primary screen, S. cerevisiae, multiplex flow cytometry (AID 1867;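 active = GFP response, as percent of the DMSO control, above the screen-wide mean plus 3 SD, about 139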;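 note: median GFP channel fluorescence of barcode-gated MEP2-GFP cells measured by flow cytometry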). To be noted: S. cerevisiae MEP2-GFP strain, 3 h, at 10 µM, stronger effect = higher value, 100% means same as DMSO wells.
The nature of assay [3]: modulators of CIT2-GFP expression in yeast, primary screen, S. cerevisiae, GFP fusion, multiplex flow cytometry (AID 1870;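 active = percent response above a set limit, the screen-wide mean plus 3 SD, cut at about 130% in these data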;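 note: barcoded CIT2-GFP strain pooled with four other GFP strains with rapamycin as positive control; median GFP fluorescence per well over plate mean of DMSO wells so 100% = DMSO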). The conditions noted are these: 3 h, at 10 µM, stronger effect = higher value.
Assay [4] in a line: modulators of LAP4-GFP expression in yeast, primary screen, S. cerevisiae, multiplex flow cytometry (AID 1873;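 active = GFP signal, as percent of the solvent control, above the screen mean plus 3 SD, about 149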). To be noted: 3 h, at 10 µM, stronger effect = higher value. (In general: Flow cytometry measures light scatter and fluorescence of single cells or particles in a stream.)
Assay [5] can be described thus: modulators of AGP1-GFP expression in yeast TOR pathway, primary screen, cell-based, multiplex flow cytometry, S. cerevisiae (AID 1887;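 active = GFP signal above the screen-wide mean plus 3 SD, that is over about 124.5% of the solvent control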;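 note: AGP1-GFP fusion strain of S. cerevisiae within a five-strain barcoded multiplex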). To be noted: 3 h, at 10 µM, stronger effect = higher value.
Assay [6] can be described thus: inhibitors of CD8+ T cell-vesicle binding, pilot screen, LFA-1/ICAM-1 modulator project, MLPCN validation set, flow cytometry (AID 2523;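 active = response below a set limit, under 55% cells CD8-positive and vesicle-bound, and CD8 cells' 90th-percentile brightness under 279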;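 for vesicle binding response: mean PE anti-B7-1 fluorescence of CD8+ cells relative to row control; 100% = QL9-loaded vesicles with DMSO vehicle in the same plate row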). To be noted: 2C mouse CD8+ T cells, at 7 µM, stronger effect = lower value; double positive events: measured here: CD8+/vesicle+ event percentage.
Assay [7] deals with Integrin beta-1 (Homo sapiens) + Integrin alpha-4 (Homo sapiens) (UniProt P13612+P05556). Description: inhibition of HUTS-21 binding to VLA-4, pilot screen, VLA-4 allosteric modulator project, U937 cells, HUTS-21 mAb, flow cytometry, validation set (AID 2674;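 active = inhibition above 50%, about 3 SD of the validation set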;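 note: antibody binding induced by the VLA-4 ligand LDV present at three times its Kd; 0% = LDV ligand with antibody and no compound and 100% = antibody without LDV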). The conditions noted are these: HUTS-21 LIBS mAb binding, at 6.7 µM, stronger effect = higher value, binding induced by LDV ligand.
Integrin beta-1 (Homo sapiens) + Integrin alpha-4 (Homo sapiens), sequence (P05556 whole entry, looked up): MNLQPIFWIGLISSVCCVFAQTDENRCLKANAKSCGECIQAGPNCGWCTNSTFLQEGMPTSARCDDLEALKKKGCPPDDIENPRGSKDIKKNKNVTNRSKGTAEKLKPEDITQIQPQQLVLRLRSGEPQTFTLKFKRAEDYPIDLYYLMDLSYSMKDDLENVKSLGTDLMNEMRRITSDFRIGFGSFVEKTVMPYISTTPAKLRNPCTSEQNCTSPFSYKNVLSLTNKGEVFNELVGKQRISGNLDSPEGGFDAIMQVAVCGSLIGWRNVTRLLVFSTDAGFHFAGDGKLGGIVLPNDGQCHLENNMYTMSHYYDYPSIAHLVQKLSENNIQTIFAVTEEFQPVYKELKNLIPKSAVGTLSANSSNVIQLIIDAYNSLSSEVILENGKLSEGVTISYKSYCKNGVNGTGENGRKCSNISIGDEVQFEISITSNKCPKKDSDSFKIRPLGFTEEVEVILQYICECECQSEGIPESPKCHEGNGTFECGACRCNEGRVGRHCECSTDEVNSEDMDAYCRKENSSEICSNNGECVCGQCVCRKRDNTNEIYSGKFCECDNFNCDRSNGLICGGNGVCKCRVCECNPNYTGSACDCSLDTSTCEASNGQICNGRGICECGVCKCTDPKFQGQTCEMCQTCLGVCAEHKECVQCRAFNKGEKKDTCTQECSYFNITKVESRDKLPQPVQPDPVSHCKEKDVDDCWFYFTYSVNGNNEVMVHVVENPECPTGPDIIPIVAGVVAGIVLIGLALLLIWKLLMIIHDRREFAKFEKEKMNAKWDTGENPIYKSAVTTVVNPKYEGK
Integrin beta-1 (Homo sapiens) + Integrin alpha-4 (Homo sapiens), sequence (P13612 whole entry, looked up): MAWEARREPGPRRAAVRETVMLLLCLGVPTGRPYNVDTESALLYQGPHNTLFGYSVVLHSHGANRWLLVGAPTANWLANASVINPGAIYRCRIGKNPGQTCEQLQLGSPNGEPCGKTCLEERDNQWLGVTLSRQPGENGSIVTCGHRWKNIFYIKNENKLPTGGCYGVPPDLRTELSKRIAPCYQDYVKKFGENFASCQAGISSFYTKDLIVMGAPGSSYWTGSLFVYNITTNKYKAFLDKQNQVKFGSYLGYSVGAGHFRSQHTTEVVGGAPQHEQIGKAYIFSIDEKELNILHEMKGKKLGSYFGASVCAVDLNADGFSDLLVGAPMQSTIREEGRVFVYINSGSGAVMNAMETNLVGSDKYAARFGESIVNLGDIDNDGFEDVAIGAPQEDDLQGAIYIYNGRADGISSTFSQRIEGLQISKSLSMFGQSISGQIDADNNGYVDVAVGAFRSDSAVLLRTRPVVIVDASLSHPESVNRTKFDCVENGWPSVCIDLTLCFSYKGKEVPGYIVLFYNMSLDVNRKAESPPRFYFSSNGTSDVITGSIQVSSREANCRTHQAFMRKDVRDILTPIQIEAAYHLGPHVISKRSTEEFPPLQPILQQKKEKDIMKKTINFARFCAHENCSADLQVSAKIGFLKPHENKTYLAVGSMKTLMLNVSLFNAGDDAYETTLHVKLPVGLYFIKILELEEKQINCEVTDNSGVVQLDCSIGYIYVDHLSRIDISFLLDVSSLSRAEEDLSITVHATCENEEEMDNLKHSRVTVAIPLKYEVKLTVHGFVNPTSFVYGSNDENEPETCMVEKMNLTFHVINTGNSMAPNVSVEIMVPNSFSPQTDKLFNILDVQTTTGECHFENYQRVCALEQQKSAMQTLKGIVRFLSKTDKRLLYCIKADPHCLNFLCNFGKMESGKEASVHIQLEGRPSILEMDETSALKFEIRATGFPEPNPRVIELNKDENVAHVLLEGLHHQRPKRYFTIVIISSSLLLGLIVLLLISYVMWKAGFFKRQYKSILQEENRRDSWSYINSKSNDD

Assay [8] is described as follows: superoxide lowering in aged yeast cells, pilot screen, validation compound set (AID 2706;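 active = superoxide response below 65% of plate, a cut near 3 SD across the whole screen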;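 note: yeast exposed to compound for one week at 30 degrees C before staining; 100% = mean of all compound wells on the same plate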). The conditions noted are these: S. cerevisiae aging, superoxide DHE fluorescence; at 10 µM; stronger effect = lower value.
Assay [9] concerns the target Beta-adrenergic receptor kinase 1 (Homo sapiens) (UniProt P25098). Description: GRK2 binders displacing RNA aptamer, biochemical, validation, human GRK2, bead flow cytometry (AID 488806;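 active = aptamer binding inhibition above 30%, about 3 SD of noise from non-fluorescent compounds; inactive = inhibition at or below 30%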). The conditions noted are these: bead-bound GRK2, FAM-aptamer displacement, at 10 µM, stronger effect = higher value.
In assay [10] the target is Beta-2 adrenergic receptor (Homo sapiens) (UniProt P07550). Description: beta2AR agonists driving receptor internalization, pilot screen, cell-based, FAP fluorogen, flow cytometry, validation set (AID 504459;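 active = percent response above 42, roughly 3 SD of non-fluorescent test compounds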;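 note: agonist-driven loss of surface beta2AR via internalization measured by FAP dye flow cytometry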). To be noted: Am2.2-beta2AR cells, FAP surface receptor flow cytometry; at 10 µM; stronger effect = higher value.
Beta-2 adrenergic receptor (Homo sapiens), sequence (P07550 whole entry, looked up): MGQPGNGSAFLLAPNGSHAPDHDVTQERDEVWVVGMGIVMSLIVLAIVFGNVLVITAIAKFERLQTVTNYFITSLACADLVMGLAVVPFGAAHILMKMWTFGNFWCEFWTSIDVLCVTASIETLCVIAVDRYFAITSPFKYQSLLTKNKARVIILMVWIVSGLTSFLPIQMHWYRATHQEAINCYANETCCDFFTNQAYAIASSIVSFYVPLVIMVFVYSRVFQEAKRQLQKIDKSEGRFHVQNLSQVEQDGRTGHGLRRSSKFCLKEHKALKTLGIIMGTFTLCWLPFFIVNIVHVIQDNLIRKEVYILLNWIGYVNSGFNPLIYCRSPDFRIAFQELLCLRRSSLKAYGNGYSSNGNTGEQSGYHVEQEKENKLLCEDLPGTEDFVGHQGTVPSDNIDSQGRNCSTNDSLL
The target of assay [11] is AP-2 complex subunit beta (Homo sapiens) (UniProt P63010). Description: inhibitors of arrestin peptide binding to AP2, pilot screen, biochemical, validation set, GST-AP2 beads, flow cytometry (AID 504541).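 Note: AP2 carries R879A mutation and is captured from E. coli lysate; bead-bound FITC arrestin peptide fluorescence measuring arrestin peptide binding to AP2; 0% = DMSO wells and 100% = excess unlabeled arrestin peptide control.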 To be noted: FITC arrestin peptide, at 10 µM, stronger effect = higher value, AP2 beta2 appendage fragment, R879A mutant.
AP-2 complex subunit beta (Homo sapiens), sequence (P63010 whole entry, looked up, the tested form may be a part, one chain of several): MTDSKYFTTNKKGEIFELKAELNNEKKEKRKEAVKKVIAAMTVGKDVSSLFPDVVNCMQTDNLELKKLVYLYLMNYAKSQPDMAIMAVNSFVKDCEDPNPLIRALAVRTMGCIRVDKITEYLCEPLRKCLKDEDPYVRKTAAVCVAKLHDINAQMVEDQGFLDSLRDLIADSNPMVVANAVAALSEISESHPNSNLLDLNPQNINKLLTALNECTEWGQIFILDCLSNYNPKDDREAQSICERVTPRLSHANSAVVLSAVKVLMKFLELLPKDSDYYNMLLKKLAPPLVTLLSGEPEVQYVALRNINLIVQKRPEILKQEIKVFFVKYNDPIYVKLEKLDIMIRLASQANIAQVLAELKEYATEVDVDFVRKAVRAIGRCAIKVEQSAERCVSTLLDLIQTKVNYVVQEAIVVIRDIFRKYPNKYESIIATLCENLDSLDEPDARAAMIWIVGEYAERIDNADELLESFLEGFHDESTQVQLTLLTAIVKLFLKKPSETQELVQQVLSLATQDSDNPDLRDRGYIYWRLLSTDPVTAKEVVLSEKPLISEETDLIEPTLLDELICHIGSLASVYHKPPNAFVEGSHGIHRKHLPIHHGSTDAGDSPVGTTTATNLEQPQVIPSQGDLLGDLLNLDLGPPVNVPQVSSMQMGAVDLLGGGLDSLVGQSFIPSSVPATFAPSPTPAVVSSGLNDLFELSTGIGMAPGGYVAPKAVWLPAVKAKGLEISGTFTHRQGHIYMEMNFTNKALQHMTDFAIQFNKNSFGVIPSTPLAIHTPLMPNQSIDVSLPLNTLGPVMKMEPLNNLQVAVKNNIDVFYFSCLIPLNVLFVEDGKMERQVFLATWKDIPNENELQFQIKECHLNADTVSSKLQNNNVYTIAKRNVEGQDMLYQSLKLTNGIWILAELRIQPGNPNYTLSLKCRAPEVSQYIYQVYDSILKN
A short description of assay [12]: yeast V-ATPase proton transport modulators, S. cerevisiae, pHLuorin, HTS validation (AID 504600; in the data active = response above about 15%;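 note: plate controls were DMSO for no effect and reference compound for full effect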). To be noted: S. cerevisiae pHLuorin cytosolic pH, at 10 µM, stronger effect = higher value.
The test system of assay [13] is anti-desmoglein-3 scFv antibody binding to human DSG3. Description: inhibitors of anti-DSG3 scFv binding to DSG3, pilot screen, biochemical, validation compound set, bead-based, flow cytometry (AID 588368;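 active = binding below the plate cutoff, the plate median minus 3 SD, with a reading above zero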;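 note: signal is the median channel fluorescence of bead-bound GFP antibody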). The conditions noted are these: Protein G beads, DSG3-Fc, scFv-GFP binding, at 10 µM, stronger effect = lower value.
A short description of assay [14]: inhibitors of fungal efflux pumps CDR1, CDR2, MDR1, pilot screen, validation compound set, multiplex, phenotypic (AID 588506;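 active = efflux inhibition above 0.42, the validation set average plus 4 SD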;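 note: Nile Red retained in cells so higher fluorescence means more efflux inhibition; 0 = negative control wells and 1 = enniatin B 25 µM full block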). To be noted: S. cerevisiae pump-expressing triplex, Nile Red efflux flow cytometry; at 10 µM; stronger effect = higher value; the pumps come from Candida albicans.
In assay [15] the target is ATP-binding cassette sub-family B member 6 (Homo sapiens) (UniProt Q9NP58). Description: ABCB6 transporter inhibitors, pilot screen, K562-ABCB6 cells, flow cytometry, validation set (AID 588550;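 active = inhibition above the screen-wide mean plus 3 SD, about 51%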;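 note: 0% = DMSO wells and 100% = benzethonium chloride 70 µM positive control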). To be noted: K562-ABCB6 porphyrin accumulation, 1 h, at 10 µM, stronger effect = higher value.
ATP-binding cassette sub-family B member 6 (Homo sapiens), sequence (Q9NP58 whole entry, looked up): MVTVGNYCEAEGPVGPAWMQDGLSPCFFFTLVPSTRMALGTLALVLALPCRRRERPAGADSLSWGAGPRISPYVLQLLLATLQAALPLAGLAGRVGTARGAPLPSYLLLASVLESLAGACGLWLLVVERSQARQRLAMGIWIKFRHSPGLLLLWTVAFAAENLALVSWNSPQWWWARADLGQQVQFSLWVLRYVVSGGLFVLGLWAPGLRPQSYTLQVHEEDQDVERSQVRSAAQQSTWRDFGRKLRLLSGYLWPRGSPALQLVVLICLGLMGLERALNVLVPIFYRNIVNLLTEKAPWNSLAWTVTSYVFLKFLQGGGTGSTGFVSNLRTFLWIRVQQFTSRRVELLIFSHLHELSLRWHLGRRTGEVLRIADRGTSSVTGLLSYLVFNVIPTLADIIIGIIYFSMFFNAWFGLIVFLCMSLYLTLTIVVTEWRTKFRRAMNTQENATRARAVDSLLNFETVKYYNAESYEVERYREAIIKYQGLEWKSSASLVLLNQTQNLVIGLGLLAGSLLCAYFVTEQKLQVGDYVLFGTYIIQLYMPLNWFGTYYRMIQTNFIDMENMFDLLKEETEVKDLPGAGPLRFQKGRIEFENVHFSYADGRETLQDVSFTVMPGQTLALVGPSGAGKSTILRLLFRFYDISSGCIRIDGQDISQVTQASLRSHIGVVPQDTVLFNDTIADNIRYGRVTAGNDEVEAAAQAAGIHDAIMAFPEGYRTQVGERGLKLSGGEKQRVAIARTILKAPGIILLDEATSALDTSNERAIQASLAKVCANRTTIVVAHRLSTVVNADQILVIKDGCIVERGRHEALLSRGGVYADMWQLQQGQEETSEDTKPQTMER
A short description of assay [16]: promoters of myeloid differentiation in arrested cells, primary screen, cell-based, GFP/MAC1 double positive, flow cytometry, validation set (AID 588685;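 active = differentiation response of at least 50%, scaled between solvent and reference control, from cells with both markers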;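 note: compound exposure lasts four days before antibody staining and flow analysis; 0% = DMSO wells and 100% = 5 µM fulvestrant positive control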). The conditions noted are these: ER-HoxA9 marrow cells, stronger effect = higher value, normalized: vehicle 0, fulvestrant 100.

Beta-adrenergic receptor kinase 1 (Homo sapiens), sequence (P25098 whole entry, looked up): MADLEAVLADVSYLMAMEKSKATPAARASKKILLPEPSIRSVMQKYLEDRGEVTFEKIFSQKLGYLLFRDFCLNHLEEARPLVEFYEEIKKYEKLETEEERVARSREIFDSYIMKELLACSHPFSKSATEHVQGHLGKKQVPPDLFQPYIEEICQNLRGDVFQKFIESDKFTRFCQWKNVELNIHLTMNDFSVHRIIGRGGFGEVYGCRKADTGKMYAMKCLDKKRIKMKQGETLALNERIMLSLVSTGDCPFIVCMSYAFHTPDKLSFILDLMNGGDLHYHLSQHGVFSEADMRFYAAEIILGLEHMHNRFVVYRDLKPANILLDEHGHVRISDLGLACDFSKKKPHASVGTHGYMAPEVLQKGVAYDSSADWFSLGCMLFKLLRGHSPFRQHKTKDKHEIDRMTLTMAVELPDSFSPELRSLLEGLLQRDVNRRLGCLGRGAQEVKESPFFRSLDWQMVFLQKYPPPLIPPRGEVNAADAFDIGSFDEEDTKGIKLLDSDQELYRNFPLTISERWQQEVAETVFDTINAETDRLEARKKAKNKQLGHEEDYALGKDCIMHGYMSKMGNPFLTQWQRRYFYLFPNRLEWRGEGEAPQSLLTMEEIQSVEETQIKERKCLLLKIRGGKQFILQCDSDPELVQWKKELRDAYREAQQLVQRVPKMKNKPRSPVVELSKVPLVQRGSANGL

A word on the inhibition: it is the change of the read-out against control, counted positive when it falls. In the case of `Cc1cc(/C=N/O)c(C)n1-c1ccc(Br)cc1`, the percent of DMSO control GFP in [1] is 100% (inactive). The GFP response vs DMSO in assay [2] was 101% (inactive); in assay [4], 93.7% (inactive). In addition, in assay [3], the percent response of DMSO control is 96.5% (inactive). For the same compound, the GFP response, % of DMSO in assay [5] is 91.1% (inactive). In [6], this compound had a double positive events of 65.6%. Further, the vesicle binding response in [6] was 263% (inactive). The inhibition was -7.79% (inactive) in assay [7], -0.76% (inactive) in assay [11] and -1% (inactive) in assay [15]. Besides, in assay [8], the superoxide response (% of plate) was 115% (inactive). Also, the aptamer binding inhibition in assay [9] is 2% (inactive). Besides, the response in assay [10] is 11.8% (inactive); in assay [12], -0.17% (inactive). Moreover, the binding (% of control) in assay [13] is 105% (inactive). In assay [14], the efflux inhibition (fraction of control) was -0.145 (inactive). In assay [16], the differentiation response was -6.03% (inactive).

Take `NS(=O)(=O)c1ccc(CNC(=O)c2cc(-c3ccccc3)nc3ccccc23)cc1`: the percent of DMSO control GFP in assay [1] is 98.8% (inactive). Also, the GFP response vs DMSO was 109% (inactive) in [2] and 95.3% (inactive) in assay [4]. In addition, the percent response of DMSO control in assay [3] is 104% (inactive). Moreover, the GFP response, % of DMSO in assay [5] was 97.5% (inactive). For the same compound, in [6], the double positive events was found to be 59.3%. Besides, the vesicle binding response in assay [6] was 220% (inactive). Besides, the inhibition in assay [7] is -7.72% (inactive); in [11] it was 16% (inactive); in assay [15], 1% (inactive). Moreover, in assay [8], the superoxide response (% of plate) was 104% (inactive). Moreover, the aptamer binding inhibition in [9] is 2% (inactive). Besides, the results for the response in [10] and in assay [12] were -8.54% (inactive) and -3.46% (inactive), respectively. Further, the binding (% of control) in assay [13] was 98% (inactive). Moreover, the efflux inhibition (fraction of control) in assay [14] was -0.1 (inactive). For the same compound, the differentiation response in assay [16] was 5.13% (inactive).

Take `CCc1c(C(C)=O)oc2ccc3c(C)cc(=O)oc3c12`: in [1], the percent of DMSO control GFP was 94.6% (inactive). The GFP response vs DMSO was 125% (inactive) in assay [2] and 91.9% (inactive) in assay [4]. The percent response of DMSO control in assay [3] is 115% (inactive). For the same compound, in [5], the GFP response, % of DMSO was 101% (inactive). The double positive events in assay [6] is 61.9%. Further, in assay [6], the vesicle binding response was 146% (inactive). For the same compound, the inhibition in [7] is -13.9% (inactive); in assay [11], -11.6% (inactive); in assay [15], 11% (inactive). The superoxide response (% of plate) in [8] was 92.5% (inactive). Further, the aptamer binding inhibition in assay [9] was 1% (inactive). For the same compound, the response is 1.28% (inactive) in assay [10] and 0.32% (inactive) in assay [12]. In addition, the binding (% of control) in [13] was 99% (inactive). Also, in [14], the efflux inhibition (fraction of control) was -0.17 (inactive). The differentiation response in assay [16] is 9.01% (inactive).

`Fc1ccc(-n2cc(CNCCc3ccccn3)c(-c3ccccc3Cl)n2)cc1`: the percent of DMSO control GFP in assay [1] is 106% (inactive). For the same compound, the GFP response vs DMSO in [2] is 102% (inactive); in assay [4], 106% (inactive). For the same compound, the percent response of DMSO control in assay [3] was 97.7% (inactive). Moreover, the GFP response, % of DMSO in assay [5] was 107% (inactive). The double positive events in [6] was determined as 63.8%. Besides, the vesicle binding response in assay [6] is 91.8% (inactive). Also, the results for the inhibition in assay [7], in assay [11] and in assay [15] were 15.9% (inactive), 1.4% (inactive) and -2% (inactive), respectively. The superoxide response (% of plate) in assay [8] was 98.4% (inactive). Also, the aptamer binding inhibition in [9] is -3% (inactive). Further, the response is -23.3% (inactive) in assay [10] and -7.11% (inactive) in assay [12]. In addition, the binding (% of control) in [13] is 110% (inactive). The efflux inhibition (fraction of control) in [14] is -0.17 (inactive). The differentiation response in assay [16] is -7.94% (inactive).

With `CCc1ccc2oc(=O)cc(CN3CCC(C)CC3)c2c1`, the percent of DMSO control GFP in assay [1] was 95% (inactive). Moreover, the GFP response vs DMSO was 104% (inactive) in [2] and 123% (inactive) in assay [4]. The percent response of DMSO control in assay [3] was 95.8% (inactive). Also, the GFP response, % of DMSO in [5] is 95.8% (inactive). In addition, the double positive events in [6] was 53.7%. Besides, in [6], the vesicle binding response is 178% (inactive). For the same compound, the inhibition in [7] is -18.2% (inactive); in [11], -0.51% (inactive); in assay [15], -5% (inactive). Besides, the superoxide response (% of plate) in assay [8] is 98.9% (inactive). Also, the aptamer binding inhibition in [9] was 0% (inactive). Moreover, the results for the response in assay [10] and in assay [12] were 13.8% (inactive) and 85.2% (active), respectively. Besides, in assay [13], the binding (% of control) is 103% (inactive). Further, in assay [14], the efflux inhibition (fraction of control) is -0.06 (inactive). Besides, in assay [16], the differentiation response was -12% (inactive).
